Source: PubChem BioAssay (EPA / NIEHS)
Activity calls are given as the source filed them. The calls were made as follows: active = hit-call score of the fitted dose curve at least 0.9, where 1 is the maximum; inactive = score below 0.9.

Biological target: Transcription factor Sp1 (Homo sapiens) (UniProt P08047)
Assay: ATG_Sp1_CIS: Attagene CIS-FACTORIAL HepG2 Assay for human Specificity Protein 1 (Sp1) (AID 2282961)
Conditions: HepG2 Sp1 cis-reporter transcription, actives raise or lower the signal
Procedure: ATG_CIS is a cell-based, multiplexed-readout assay that uses HepG2, a human liver cell line, with measurements taken at 24 hours after chemical dosing in a 24-well plate.ATG_Sp1_CIS is one of 52 assay component(s) measured or calculated from the ATG_CIS assay. It is designed to make measurements of mRNA induction, a form of inducible reporter, as detected with fluorescence intensity signals by Reverse transcription polymerase chain reaction (RT-PCR) and Capillary electrophoresis technology.Data from the assay component ATG_Sp1_CIS was analyzed into 1 assay endpoint. This assay endpoint, ATG_Sp1_CIS, was analyzed with bidirectional fitting relative to DMSO as the negative control and baseline of activity. Using a type of inducible reporter, measures of mRNA for gain or loss-of-signal activity can be used to understand the reporter gene at the transcription factor-level as they relate to the gene SP1. Furthermore, this assay endpoint can be referred to as a primary readout, because this assay has produced multiple assay endpoints where this one serves a reporter gene function. To generalize the intended target to other relatable targets, this assay endpoint is annotated to the dna binding intended target family, where the subfamily is zinc finger.
Human liver HepG2 cells are transiently transfected with multiple reporter transcription units (MRTUs) in 6-well plates using FuGene 6 reagent (Roche; 3 ml FuGene/1 mg DNA). The MRTU constructs are regulated by a cis-regulating element (promoter). […] A major difference between the CIS and TRANS system is that in CIS activities of endogenous TFs are measured, whereas the TRANS assay evaluates changes in activities of exogenous, chimeric NR-Gal4 proteins. […] At the end of 24 hour incubation, total RNA was isolated using TriZol reagent (Invitrogen). The isolated RNA is then reverse-transcribed using oligo(dT) primer and Mo-MLV reverse transcriptase (Invitrogen) with DNAse I (Ambion) treatment for 30 min. The one-tenth of the produced cDNA was amplified by PCR using Taq DNA polymerase (Invitrogen) and two reporter sequence-specific primers. The PCR products were fluorescently labeled by primer extension with 6-arboxyfluorescein (6-FAM) 5'-labeled reporter sequence-specific primer (2 min at 95 C, 20 s at 68 C and 10 min at 72 C) and these products were digested with 5U of HpaI (New England Biolabs) for 2h at 37 C. The fragments were purified using Qiaquick PCR columns (Qiagen), analyzed on an ABI 3130xL genetic analyzer (Applied Biosystems) with peak positions identified by using a set of X-rhodamine (ROX)-labeled MapMarker1000 molecular weight standards (BioVentures). The raw capillary electrophoresis data was processed using Attagraph software (Attagene).

Sequence of Transcription factor Sp1 (Homo sapiens) (P08047 whole entry, looked up): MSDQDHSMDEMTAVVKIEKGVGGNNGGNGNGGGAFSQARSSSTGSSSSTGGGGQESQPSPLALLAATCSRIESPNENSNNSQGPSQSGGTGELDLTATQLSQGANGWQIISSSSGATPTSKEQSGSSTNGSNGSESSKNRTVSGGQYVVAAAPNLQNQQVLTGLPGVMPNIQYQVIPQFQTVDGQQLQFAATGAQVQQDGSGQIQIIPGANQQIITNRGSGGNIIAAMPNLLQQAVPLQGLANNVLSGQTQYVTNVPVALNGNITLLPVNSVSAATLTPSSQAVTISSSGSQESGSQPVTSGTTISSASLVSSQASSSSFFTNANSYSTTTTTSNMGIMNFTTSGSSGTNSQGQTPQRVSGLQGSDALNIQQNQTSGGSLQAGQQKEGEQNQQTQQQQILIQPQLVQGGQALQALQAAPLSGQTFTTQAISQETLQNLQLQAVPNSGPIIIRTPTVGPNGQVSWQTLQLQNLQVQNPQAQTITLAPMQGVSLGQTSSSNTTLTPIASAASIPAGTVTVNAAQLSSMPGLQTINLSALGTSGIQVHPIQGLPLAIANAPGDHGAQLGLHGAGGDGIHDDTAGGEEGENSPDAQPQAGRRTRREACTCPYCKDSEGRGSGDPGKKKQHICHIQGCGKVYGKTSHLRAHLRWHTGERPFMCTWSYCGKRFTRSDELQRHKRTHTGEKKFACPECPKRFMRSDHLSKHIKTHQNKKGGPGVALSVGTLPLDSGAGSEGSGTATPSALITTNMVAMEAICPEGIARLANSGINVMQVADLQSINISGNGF

Row | SMILES | outcome | AC50
1 | CCCCCCCC(=O)OCC | inactive | –
2 | CC(C)c1cc(C(C)C)cc(C(C)C)c1 | – | 145 µM (active)
3 | Nc1ccc(C(=O)O)cc1 | inactive | –
4 | CCC(C)C(=O)OCCc1ccccc1 (stereo not given) | inactive | –
5 | Nc1ncnc2nc[nH]c12 | inactive | –
6 | C=C(C)OC(C)=O | inactive | –
7 | Clc1cc(Cl)c(Cl)c(Cl)c1Cl | inactive | –
8 | CC1=CP(=O)(c2ccccc2)CC1 (stereo not given) | inactive | –
9 | CN(C)c1ccc2nc3ccc(=[N+](C)C)cc-3sc2c1 | inactive | –
10 | Cc1noc(NS(=O)(=O)c2ccc(N)cc2)c1C | inactive | –
11 | CC(=O)CCC=C(C)C | inactive | –
12 | Cc1cc(C)n(CO)n1 | inactive | –
13 | Oc1c(Cl)cc(Cl)c(Cl)c1Cl | inactive | –
14 | O=C(O)CCCC(=O)O | inactive | –
15 | c1ccc2sc(SSN3CCOCC3)nc2c1 | – | 70.4 µM (active)
16 | CCCCCCCCCC[N+](C)(CCCCCCCCCC)CCC[Si](OC)(OC)OC | – | 21.1 µM (active)
17 | CCCCC1CCC(=O)O1 (stereo not given) | inactive | –
18 | CCC(C)C(=O)OC (stereo not given) | inactive | –
19 | O=c1c(O)c(-c2ccc(O)cc2O)oc2cc(O)cc(O)c12 | inactive | –
20 | CC(=O)c1ccc(S(=O)(=O)NC(=O)NC2CCCCC2)cc1 | inactive | –

Row | SMILES | outcome | AC50
21 | O=S(=O)(O)c1ccc(N=Nc2c(O)ccc3ccccc23)cc1 | inactive | –
22 | Cn1ccnc1 | inactive | –
23 | CCCCCCCCCCCCCCCCCCOS(=O)(=O)O | inactive | –
24 | CCCCCC[C@@H](O)C/C=C\CCCCCCCC(=O)OCC(O)CO (stereo not given in full) | – | 190 µM (active)
25 | Nc1ccnc(=O)[nH]1 | inactive | –
26 | COC(=O)CC(C)CCC=C(C)C (stereo not given) | inactive | –
27 | CC(=O)/C=C/C1C(C)=CCCC1(C)C (stereo not given) | inactive | –
28 | CCOc1ccc(NC(N)=O)cc1 | inactive | –
29 | CC(=O)OCC=C(C)C | inactive | –
30 | CC(C)(CO)COC(=O)C(C)(C)CO | inactive | –
31 | CC(=O)OC1CCCCC1C(C)(C)C (stereo not given) | inactive | –
32 | CCOC(=O)c1ccc(C)cc1 | inactive | –
33 | CC1=CC(C)C(C=O)CC1 (stereo not given) | inactive | –
34 | CC(C)OC(=O)c1ccccc1 | inactive | –
35 | O=C1c2ccccc2C(=O)c2cc(S(=O)(=O)O)ccc21 | inactive | –
36 | COc1nccnc1CC(C)C | inactive | –
37 | CC(c1cc(C(C)(C)C)cc(C(C)(C)C)c1O)c1cc(C(C)(C)C)cc(C(C)(C)C)c1O | inactive | –
38 | C=CC(=O)OCCCCCCCCCC | inactive | –
39 | CCCc1ccc(O)c(OC)c1 | inactive | –
40 | CC(=O)OCCc1ccccc1 | inactive | –
